Measured values published in PMC7862700, “An all-to-all approach to the identification of sequence-specific readers for epigenetic DNA modifications on cytosine”.

Legend:
Experiment in all cases: DAPPL (digital affinity profiling via proximity ligation, sequencing); 10 mM Tris-HCl pH 7.5, 50 mM NaCl, 1 mM DTT, 4% glycerol, room temperature, 30 min; GST-TFs on glutathione beads, 16-mer random dsDNA library, 0.1% formaldehyde crosslink after washing; high values mean tight binding
[1] = target: T1, FLI1 (Homo sapiens, UniProt Q01543 1-452); conditions: protein: recombinant; tags: N-terminal GST; dsDNA, one strand shown
T1 sequence: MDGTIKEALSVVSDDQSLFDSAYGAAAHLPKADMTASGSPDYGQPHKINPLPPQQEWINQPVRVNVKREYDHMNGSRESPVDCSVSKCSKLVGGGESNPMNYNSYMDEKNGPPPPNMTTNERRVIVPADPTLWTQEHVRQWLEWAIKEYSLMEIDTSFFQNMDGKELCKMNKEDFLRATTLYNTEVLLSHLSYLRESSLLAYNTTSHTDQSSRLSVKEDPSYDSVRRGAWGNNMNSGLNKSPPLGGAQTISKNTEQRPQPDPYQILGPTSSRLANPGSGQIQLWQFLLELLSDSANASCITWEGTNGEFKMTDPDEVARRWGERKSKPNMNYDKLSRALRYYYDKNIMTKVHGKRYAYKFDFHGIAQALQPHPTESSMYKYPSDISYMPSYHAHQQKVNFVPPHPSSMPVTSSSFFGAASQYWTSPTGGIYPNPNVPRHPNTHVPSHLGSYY
How it was run: (§1)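 Human transcription factors were made in yeast as GST fusions, captured on glutathione beads and barcoded with DNA. With a tag-only sample included, the pool was incubated with 200 nmole of a random double-stranded 16-mer DNA library in Tris/NaCl/DTT/glycerol buffer at room temperature for 30 min, then crosslinked with 0.1% formaldehyde after washing, ligated by proximity, amplified and sequenced. For binding signal, each hexamer's read frequency for a factor is divided by its frequency for the tag-only sample.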

[2] = target: T2, ELK1 (Homo sapiens, UniProt P19419 1-428); conditions: protein: recombinant; tags: N-terminal GST; dsDNA, one strand shown
T2 sequence: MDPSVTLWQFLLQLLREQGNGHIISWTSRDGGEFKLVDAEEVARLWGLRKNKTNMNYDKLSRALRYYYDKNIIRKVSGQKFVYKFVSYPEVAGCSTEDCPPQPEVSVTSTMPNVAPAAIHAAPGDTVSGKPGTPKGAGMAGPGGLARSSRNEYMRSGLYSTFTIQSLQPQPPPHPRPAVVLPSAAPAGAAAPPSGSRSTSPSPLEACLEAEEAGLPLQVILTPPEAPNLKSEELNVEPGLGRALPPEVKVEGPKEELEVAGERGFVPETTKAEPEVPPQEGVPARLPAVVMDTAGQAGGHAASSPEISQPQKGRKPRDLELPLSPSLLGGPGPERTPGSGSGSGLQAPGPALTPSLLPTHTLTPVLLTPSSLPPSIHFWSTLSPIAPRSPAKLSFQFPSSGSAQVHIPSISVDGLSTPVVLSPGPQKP
How it was run: as §1

[3] = target: T3, GABPA (Homo sapiens, UniProt Q06546 1-454); conditions: protein: recombinant; tags: N-terminal GST; dsDNA, one strand shown
T3 sequence: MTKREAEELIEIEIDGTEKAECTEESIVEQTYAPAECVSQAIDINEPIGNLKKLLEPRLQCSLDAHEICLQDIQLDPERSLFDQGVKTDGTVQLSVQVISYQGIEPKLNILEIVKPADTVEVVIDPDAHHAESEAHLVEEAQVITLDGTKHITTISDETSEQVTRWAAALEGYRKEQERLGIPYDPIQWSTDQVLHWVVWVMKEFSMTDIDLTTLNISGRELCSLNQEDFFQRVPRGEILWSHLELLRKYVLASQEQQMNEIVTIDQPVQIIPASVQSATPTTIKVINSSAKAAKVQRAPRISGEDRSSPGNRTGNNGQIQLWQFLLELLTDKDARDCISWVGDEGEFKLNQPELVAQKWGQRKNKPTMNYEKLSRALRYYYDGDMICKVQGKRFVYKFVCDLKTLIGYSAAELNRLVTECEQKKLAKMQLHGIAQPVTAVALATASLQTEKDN
How it was run: as §1

[4] = target: T4, ERG (Homo sapiens, UniProt P11308 1-479); conditions: protein: recombinant; tags: N-terminal GST; dsDNA, one strand shown
T4 sequence: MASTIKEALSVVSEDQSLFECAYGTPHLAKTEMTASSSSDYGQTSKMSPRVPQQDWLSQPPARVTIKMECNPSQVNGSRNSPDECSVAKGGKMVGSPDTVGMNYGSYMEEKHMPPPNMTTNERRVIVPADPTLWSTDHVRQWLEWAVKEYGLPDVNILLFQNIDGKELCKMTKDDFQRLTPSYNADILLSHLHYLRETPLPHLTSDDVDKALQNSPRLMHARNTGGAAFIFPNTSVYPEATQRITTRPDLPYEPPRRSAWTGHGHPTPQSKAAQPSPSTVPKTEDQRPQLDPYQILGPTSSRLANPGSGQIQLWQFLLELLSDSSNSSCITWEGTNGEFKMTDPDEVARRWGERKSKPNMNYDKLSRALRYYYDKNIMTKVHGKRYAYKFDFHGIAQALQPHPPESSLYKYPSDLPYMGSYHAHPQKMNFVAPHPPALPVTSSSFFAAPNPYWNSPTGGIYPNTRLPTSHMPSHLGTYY
How it was run: as §1

[5] = target: ELF1 (Homo sapiens, UniProt P32519 1-619); conditions: protein: recombinant; tags: N-terminal GST; dsDNA, one strand shown
How it was run: as §1

[6] = target: T5, EHF (Homo sapiens, UniProt Q9NZC4 1-300); conditions: protein: recombinant; tags: N-terminal GST; dsDNA, one strand shown
T5 sequence: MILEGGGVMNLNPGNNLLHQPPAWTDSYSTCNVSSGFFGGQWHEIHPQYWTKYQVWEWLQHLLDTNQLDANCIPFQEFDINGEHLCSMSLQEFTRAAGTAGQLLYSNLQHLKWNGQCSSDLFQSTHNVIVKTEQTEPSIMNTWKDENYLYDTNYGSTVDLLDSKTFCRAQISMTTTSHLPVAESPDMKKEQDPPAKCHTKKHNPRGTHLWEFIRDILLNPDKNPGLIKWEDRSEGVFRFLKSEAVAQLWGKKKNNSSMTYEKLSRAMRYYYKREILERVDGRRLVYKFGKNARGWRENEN
How it was run: as §1

[7] = target: SPI1 (Homo sapiens, UniProt P17947 1-270); conditions: protein: recombinant; tags: N-terminal GST; dsDNA, one strand shown
How it was run: as §1

[8] = target: SPIB (Homo sapiens, UniProt Q01892 1-262); conditions: protein: recombinant; tags: N-terminal GST; dsDNA, one strand shown
How it was run: as §1

[9] = target: T6, ELK3 (Homo sapiens, UniProt P41970 1-407); conditions: protein: recombinant; tags: N-terminal GST; dsDNA, one strand shown
T6 sequence: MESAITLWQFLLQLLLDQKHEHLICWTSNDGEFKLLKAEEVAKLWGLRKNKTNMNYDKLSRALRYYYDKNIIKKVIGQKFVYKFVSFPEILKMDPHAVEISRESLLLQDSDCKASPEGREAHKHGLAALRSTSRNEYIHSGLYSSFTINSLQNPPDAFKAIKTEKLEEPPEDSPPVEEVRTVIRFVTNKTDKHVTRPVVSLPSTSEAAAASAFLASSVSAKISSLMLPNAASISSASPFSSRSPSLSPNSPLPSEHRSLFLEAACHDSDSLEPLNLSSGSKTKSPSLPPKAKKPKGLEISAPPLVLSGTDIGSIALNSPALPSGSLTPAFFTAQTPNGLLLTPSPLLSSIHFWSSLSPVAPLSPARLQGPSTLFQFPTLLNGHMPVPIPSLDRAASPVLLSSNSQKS
How it was run: as §1

[10] = target: T7, FEV (Homo sapiens, UniProt Q99581 1-238); conditions: protein: recombinant; tags: N-terminal GST; dsDNA, one strand shown
T7 sequence: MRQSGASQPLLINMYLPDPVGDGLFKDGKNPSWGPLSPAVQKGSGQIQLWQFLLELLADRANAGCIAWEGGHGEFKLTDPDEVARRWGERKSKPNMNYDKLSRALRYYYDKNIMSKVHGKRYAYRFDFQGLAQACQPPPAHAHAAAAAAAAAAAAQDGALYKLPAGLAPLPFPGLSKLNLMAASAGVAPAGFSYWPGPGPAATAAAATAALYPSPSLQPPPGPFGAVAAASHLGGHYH
How it was run: as §1

[11] = target: ETV5 (Homo sapiens, UniProt P41161 1-510); conditions: protein: recombinant; tags: N-terminal GST; dsDNA, one strand shown
How it was run: as §1

[12] = target: HSF1 (Homo sapiens, UniProt Q00613 1-529); conditions: protein: recombinant; tags: N-terminal GST; chain copies: 3; dsDNA, one strand shown
How it was run: as §1

[13] = target: T8, SPIC (Homo sapiens, UniProt Q8N5J4 1-248); conditions: protein: recombinant; tags: N-terminal GST; dsDNA, one strand shown
T8 sequence: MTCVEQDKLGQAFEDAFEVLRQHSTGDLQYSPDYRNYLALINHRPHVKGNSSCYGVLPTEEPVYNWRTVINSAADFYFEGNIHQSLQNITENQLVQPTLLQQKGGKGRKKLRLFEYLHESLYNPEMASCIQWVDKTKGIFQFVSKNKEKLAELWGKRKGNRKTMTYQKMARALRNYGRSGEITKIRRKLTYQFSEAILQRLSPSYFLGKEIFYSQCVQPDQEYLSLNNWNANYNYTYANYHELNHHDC
How it was run: as §1

[14] = target: ELF4 (Homo sapiens, UniProt Q99607 1-663); conditions: protein: recombinant; tags: N-terminal GST; dsDNA, one strand shown
How it was run: as §1

[15] = target: T9, ELK4 (Homo sapiens, UniProt P28324-2 1-405); conditions: protein: recombinant; tags: N-terminal GST; dsDNA, one strand shown
T9 sequence: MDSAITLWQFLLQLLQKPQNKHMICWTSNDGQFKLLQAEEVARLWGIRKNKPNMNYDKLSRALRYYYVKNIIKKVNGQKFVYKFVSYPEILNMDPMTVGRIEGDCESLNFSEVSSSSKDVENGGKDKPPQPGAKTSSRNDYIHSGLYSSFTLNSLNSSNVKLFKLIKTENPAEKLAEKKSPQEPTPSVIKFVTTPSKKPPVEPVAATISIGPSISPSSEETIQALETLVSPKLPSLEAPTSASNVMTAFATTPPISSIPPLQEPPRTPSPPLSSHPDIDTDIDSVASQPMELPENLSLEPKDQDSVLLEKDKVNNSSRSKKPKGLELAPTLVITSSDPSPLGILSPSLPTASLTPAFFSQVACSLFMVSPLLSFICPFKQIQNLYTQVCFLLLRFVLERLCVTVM
How it was run: as §1

[16] = target: T10, ETV2 (Homo sapiens, UniProt O00321 1-342); conditions: protein: recombinant; tags: N-terminal GST; dsDNA, one strand shown
T10 sequence: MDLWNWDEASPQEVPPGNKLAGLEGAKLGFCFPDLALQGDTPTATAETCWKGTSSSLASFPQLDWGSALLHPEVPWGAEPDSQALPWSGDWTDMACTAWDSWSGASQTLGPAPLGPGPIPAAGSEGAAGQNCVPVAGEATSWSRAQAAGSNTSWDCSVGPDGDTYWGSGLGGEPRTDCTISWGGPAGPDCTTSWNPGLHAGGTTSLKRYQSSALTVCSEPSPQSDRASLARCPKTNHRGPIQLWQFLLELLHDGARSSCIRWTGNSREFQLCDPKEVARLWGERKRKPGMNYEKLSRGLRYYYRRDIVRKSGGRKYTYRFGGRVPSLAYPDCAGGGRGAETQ
How it was run: as §1

[17] = target: T11, ELF3 (Homo sapiens, UniProt P78545 1-371); conditions: protein: recombinant; tags: N-terminal GST; dsDNA, one strand shown
T11 sequence: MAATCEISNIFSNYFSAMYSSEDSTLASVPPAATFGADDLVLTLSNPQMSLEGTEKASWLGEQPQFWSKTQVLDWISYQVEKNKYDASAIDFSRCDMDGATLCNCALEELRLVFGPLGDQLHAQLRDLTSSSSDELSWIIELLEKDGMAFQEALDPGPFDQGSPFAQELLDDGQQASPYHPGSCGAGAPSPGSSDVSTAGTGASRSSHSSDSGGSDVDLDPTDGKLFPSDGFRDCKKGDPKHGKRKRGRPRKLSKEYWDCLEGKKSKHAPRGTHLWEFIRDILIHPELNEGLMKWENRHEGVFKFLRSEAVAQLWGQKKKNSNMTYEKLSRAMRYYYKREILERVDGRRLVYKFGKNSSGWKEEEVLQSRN
How it was run: as §1

[18] = target: CRX (Homo sapiens, UniProt O43186 1-299); conditions: protein: recombinant; tags: N-terminal GST; dsDNA, one strand shown
How it was run: as §1

[19] = target: ETV1 (Homo sapiens, UniProt P50549 1-477); conditions: protein: recombinant; tags: N-terminal GST; dsDNA, one strand shown
How it was run: as §1

ELF4, sequence (Q99607 whole entry): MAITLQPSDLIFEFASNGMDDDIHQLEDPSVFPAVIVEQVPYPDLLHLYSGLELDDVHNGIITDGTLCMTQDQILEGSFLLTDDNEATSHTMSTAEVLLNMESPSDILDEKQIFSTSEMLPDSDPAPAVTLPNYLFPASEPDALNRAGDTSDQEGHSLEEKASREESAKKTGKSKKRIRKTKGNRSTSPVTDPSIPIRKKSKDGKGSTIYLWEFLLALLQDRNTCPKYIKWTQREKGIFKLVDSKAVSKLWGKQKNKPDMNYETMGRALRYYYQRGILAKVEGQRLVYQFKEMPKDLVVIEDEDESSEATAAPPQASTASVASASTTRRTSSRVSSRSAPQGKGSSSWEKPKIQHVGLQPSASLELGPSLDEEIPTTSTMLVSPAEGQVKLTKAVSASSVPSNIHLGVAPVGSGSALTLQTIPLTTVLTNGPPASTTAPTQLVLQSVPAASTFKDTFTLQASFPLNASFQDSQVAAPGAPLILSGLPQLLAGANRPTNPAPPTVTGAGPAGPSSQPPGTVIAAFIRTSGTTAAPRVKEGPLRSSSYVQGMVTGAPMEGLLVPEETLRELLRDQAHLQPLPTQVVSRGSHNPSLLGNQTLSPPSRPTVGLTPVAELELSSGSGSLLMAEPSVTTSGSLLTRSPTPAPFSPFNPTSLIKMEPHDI
HSF1, sequence (Q00613 whole entry): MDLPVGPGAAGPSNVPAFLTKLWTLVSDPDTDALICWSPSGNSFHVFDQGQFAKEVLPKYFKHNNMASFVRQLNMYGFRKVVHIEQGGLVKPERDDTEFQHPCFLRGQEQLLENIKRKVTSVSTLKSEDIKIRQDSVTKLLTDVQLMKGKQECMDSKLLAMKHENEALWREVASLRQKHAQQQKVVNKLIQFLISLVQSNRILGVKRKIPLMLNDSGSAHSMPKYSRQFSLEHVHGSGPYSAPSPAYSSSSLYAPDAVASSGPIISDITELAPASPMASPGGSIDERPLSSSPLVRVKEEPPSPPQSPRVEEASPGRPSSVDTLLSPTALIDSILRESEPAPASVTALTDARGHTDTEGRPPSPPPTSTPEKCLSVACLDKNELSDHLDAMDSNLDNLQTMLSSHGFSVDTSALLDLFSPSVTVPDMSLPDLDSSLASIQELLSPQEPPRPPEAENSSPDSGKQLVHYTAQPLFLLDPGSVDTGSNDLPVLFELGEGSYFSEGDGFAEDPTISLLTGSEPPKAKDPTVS
SPIB, sequence (Q01892 whole entry): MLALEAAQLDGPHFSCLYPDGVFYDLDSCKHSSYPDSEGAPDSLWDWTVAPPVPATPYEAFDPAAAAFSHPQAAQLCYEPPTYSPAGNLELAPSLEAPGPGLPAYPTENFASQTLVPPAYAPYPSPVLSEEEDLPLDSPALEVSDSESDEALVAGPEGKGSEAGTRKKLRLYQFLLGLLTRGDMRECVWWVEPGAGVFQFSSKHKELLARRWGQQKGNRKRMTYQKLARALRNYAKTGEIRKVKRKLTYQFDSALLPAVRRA
ELF1, sequence (P32519 whole entry): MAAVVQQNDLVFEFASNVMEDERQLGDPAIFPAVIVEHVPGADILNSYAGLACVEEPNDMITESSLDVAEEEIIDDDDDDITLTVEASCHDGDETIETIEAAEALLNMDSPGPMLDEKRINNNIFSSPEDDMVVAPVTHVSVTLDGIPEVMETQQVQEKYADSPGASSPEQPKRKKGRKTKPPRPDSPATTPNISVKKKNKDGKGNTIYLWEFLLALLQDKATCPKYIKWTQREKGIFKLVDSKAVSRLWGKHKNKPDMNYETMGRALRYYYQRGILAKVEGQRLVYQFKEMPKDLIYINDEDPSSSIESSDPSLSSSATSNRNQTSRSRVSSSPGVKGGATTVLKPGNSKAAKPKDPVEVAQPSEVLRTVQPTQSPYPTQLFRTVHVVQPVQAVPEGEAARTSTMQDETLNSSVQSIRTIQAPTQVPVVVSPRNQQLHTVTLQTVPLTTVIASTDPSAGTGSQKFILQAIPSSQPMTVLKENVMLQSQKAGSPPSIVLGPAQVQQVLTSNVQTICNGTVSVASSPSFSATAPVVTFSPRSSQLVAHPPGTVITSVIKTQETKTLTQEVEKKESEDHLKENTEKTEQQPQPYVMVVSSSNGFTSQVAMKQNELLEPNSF
ETV5, sequence (P41161 whole entry): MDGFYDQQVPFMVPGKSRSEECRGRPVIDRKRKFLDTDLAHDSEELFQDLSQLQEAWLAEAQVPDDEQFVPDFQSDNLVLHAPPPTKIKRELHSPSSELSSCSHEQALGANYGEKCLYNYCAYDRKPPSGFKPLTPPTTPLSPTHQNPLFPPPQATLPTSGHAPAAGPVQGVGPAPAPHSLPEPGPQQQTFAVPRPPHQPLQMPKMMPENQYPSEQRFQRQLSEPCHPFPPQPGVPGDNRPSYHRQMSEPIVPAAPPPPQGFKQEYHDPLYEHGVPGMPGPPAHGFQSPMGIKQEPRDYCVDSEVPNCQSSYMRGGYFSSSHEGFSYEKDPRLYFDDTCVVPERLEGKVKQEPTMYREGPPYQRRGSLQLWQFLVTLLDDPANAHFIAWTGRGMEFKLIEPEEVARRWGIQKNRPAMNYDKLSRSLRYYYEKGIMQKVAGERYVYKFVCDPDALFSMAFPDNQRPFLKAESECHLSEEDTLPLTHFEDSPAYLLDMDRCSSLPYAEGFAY
CRX, sequence (O43186 whole entry): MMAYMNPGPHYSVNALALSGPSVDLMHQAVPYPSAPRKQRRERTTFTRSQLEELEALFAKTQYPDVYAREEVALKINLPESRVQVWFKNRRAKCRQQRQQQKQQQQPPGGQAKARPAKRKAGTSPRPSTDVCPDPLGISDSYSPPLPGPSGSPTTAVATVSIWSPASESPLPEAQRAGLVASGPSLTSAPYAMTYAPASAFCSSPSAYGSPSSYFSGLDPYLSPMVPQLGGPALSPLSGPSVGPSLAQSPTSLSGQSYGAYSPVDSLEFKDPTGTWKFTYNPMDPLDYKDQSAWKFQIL
ETV1, sequence (P50549 whole entry): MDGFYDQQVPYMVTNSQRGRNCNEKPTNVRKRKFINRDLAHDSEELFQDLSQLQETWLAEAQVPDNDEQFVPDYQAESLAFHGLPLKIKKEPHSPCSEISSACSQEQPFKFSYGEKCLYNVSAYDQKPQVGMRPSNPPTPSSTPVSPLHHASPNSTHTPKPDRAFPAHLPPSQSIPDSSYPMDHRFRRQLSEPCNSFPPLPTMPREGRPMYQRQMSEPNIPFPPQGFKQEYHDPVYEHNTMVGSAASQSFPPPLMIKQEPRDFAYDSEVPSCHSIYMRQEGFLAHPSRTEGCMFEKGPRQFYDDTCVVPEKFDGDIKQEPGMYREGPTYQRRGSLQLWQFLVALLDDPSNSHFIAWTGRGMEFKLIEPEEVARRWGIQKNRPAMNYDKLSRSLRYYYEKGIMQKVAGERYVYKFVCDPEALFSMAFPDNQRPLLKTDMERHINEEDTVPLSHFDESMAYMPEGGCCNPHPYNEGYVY

## AAATGC
[1]
  binding signal: 1.17 fold enrichment (6-mer frequency, TF over GST control)
[2]
  binding signal: 1.29 fold enrichment (6-mer frequency, TF over GST control)
[3]
  binding signal: 1.25 fold enrichment (6-mer frequency, TF over GST control)
[4]
  binding signal: 1.3 fold enrichment (6-mer frequency, TF over GST control)
[5]
  binding signal: 1.25 fold enrichment (6-mer frequency, TF over GST control)
[6]
  binding signal: 1.25 fold enrichment (6-mer frequency, TF over GST control)
[7]
  binding signal: 1.48 fold enrichment (6-mer frequency, TF over GST control)
[8]
  binding signal: 1.18 fold enrichment (6-mer frequency, TF over GST control)
[9]
  binding signal: 1.18 fold enrichment (6-mer frequency, TF over GST control)
[10]
  binding signal: 1.35 fold enrichment (6-mer frequency, TF over GST control)
[11]
  binding signal: 1.34 fold enrichment (6-mer frequency, TF over GST control)
[12]
  binding signal: 1.09 fold enrichment (6-mer frequency, TF over GST control)
[13]
  binding signal: 1.13 fold enrichment (6-mer frequency, TF over GST control)
[14]
  binding signal: 1.23 fold enrichment (6-mer frequency, TF over GST control)
[15]
  binding signal: 1.37 fold enrichment (6-mer frequency, TF over GST control)
[16]
  binding signal: 1.23 fold enrichment (6-mer frequency, TF over GST control)
[17]
  binding signal: 1.35 fold enrichment (6-mer frequency, TF over GST control)
[18]
  binding signal: 1.19 fold enrichment (6-mer frequency, TF over GST control)
[19]
  binding signal: 1.26 fold enrichment (6-mer frequency, TF over GST control)
